We go through 61 molecules from PubChem BioAssay AID602179 (National Center for Advancing Translational Sciences (NCATS), 2012).

Each structure is given as a SMILES string. In all, about 390,000 compounds went through this assay and about 360 (0.092%) were called active. Calls follow the shape of the dose curve; as a rule, active = well fitted inhibition curve with a large enough effect; inconclusive = small, poorly fitted or top-dose-only effect; inactive = no such curve, though single readings can be large or run the other way. What follows is part of a selection rich in actives, with near analogues and random picks from the rest. Entries that show only a call come without a potency.
Potency is read from the fitted curve at half-maximal effect.

Sequence of Isocitrate dehydrogenase [NADP] cytoplasmic (Homo sapiens) (O75874 whole entry R132H, stated change not applied): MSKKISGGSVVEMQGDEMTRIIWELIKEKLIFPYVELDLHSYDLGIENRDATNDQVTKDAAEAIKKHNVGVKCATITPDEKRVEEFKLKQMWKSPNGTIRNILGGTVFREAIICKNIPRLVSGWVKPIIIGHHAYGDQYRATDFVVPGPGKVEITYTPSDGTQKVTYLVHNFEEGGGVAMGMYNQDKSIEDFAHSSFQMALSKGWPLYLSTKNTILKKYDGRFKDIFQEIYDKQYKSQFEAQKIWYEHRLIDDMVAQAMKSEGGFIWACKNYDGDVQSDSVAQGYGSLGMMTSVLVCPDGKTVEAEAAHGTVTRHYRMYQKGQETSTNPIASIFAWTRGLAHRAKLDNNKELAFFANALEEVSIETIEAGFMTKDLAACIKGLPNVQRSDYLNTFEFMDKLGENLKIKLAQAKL

This experiment has as its target Isocitrate dehydrogenase [NADP] cytoplasmic (Homo sapiens) (UniProt O75874). The experiment is described as follows: qHTS for Inhibitors of mutant isocitrate dehydrogenase 1 (IDH1): qHTS. Also: nearly all actives have a fitted effect of over 65% in size. The following applies: IDH1-R132H enzyme, NADPH consumption, diaphorase/resazurin fluorescence; series mostly up to 76.6 µM. Summed up: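 IDH1-R132H (0.5 ug/mL dispensed) in pH 7.5 Tris buffer was preincubated 30 min with compound, then given a substrate mix of 0.016 mM NADPH and 2 mM alpha-KG for 80 min at room temperature; remaining NADPH was read by diaphorase/resazurin fluorescence.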
(In qHTS, concentration-response curves come from the screen itself.)
In the case of `COc1ccccc1Nc1nc(N)nc(N)c1S(=O)(=O)c1ccccc1`, the Potency result is “inactive”. For `CCOc1ccc(NC(=O)c2c(NCc3cccc(OC)c3OC)sc3c2CCC3)cc1`, the Potency result is “inactive”. As to `COc1ccccc1Nc1c2c(nc3ccc(NC(=O)/C=C/c4cc(OC)c(OC)c(OC)c4)cc13)CCCC2`, the Potency result was “inactive”. Under `CCCc1nn2c(=O)cc(COC(=O)c3ccc(NC(=O)C(C)Oc4ccccc4)cc3)nc2s1` (stereo unspecified) stands “inactive”; under `O=C(NC1CC(=O)N(c2ccc(F)cc2)C1)C1CCCCC1` (stereo unspecified), “inactive”; under `CSc1ccc(CCNC(=O)c2ccc3c(c2)nc2n3CCOC2)cc1`, “inactive”. Under `N#Cc1nc(/C=C/c2ccc(F)cc2)oc1NCc1ccc(F)cc1` stands “inactive”; under `CN(C(=O)CSc1nc2ccccc2n1Cc1ccccc1C#N)c1ccccc1`, “inactive”. Under `COc1ccccc1OCCCn1c(-c2ccc(Cl)cc2)nc2ccccc2c1=O` stands “inactive”; under `COc1ccccc1CCNC(=O)c1cccn1-c1nnc(N2CCCCC2)s1`, “inactive”; under `Cc1ccc(CCNC(=O)c2ccc3c(c2)N(Cc2cc(C)ccc2C)C(=O)c2ccccc2S3=O)cc1` (stereo unspecified), “inactive”. Consider `O=C(CN1CCSc2ccccc21)N1CCN(c2ccccc2)CC1`, for which the Potency result was “inactive”. With `CCc1ccc(S(=O)(=O)c2nnn3c2nc(N2CCN(CC)CC2)c2sccc23)cc1`, the Potency entry was “inactive”.

Regarding `COc1cccc(-c2nc(CS(=O)(=O)CC(=O)N3CCN(c4cc(C)ccc4C)CC3)c(C)o2)c1`, the Potency result was “inactive”. The value for `CCCCOc1ccc(CN2C(=O)C(=O)c3cc(Br)cc(C)c32)cc1OC` was 28.2 µM (active); that for `Cc1ccc(-c2cc(-c3coc4ccccc4c3=O)c3c(n2)-c2cc(Cl)ccc2OC3)cc1` was “inactive”; that for `COc1cc(OC)c(C2C=C(C(=O)O)Nc3ncnn32)cc1OC` (stereo unspecified) was “inactive”. The value for `O=C(NCCc1ccc(Cl)cc1)c1ccc2nc(CCc3ccccc3)oc2c1` was “inactive”; that for `COc1ccccc1NC(=O)C1=C(C)Nc2nc(SCC(=O)c3ccc(C)cc3)nn2C1c1ccccc1C` (stereo unspecified) was “inactive”. Under `CCOc1ccc(N(CC)S(=O)(=O)N2CCCC(C(=O)NCc3ccc(SC)cc3)C2)cc1` (stereo unspecified) stands “inactive”; under `Cc1ccc(C(=O)Nc2ccc(C(=O)O)cc2)cc1S(=O)(=O)Nc1ccccc1`, “inactive”.

Take `CCOc1ccc(Nc2nc3c(S(=O)(=O)c4cccc(Cl)c4)nnn3c3ccsc23)cc1`: the Potency entry was “inactive”. The value for `CN(Cc1ccccc1)S(=O)(=O)c1ccc(F)c(C(=O)Nc2cccc(Cl)c2Cl)c1` was “inactive”; that for `CCOC(=O)c1c(S(=O)(=O)NCC(=O)Nc2ccc(Cl)c(C(F)(F)F)c2)c(C)n(C)c1C` was “inactive”; that for `Cc1ccc(Cl)cc1N1CCN(C(=O)c2cnc3c(-c4ccc(F)cc4)c(C)nn3c2C)CC1` was “inactive”.

On to `Cc1ccc(N2CC(C(=O)Nc3ccc(N(C)C)cc3)CC2=O)cc1Cl` (stereo unspecified), for which the Potency result is “inactive”. Turning to `CCc1ccccc1NC(=O)Cc1ccc(NC(=O)N2CCCCc3ccccc32)cc1`, the Potency entry is “inactive”. Under `Cn1c(COc2ccc(Cl)cc2)nc2ccccc2c1=O` stands 52.1 µM (active); under `CCOc1ccc(NC(=O)c2cn(C3CCCCC3)c(=O)c3c2c2ccccc2n3C)cc1`, “inactive”. Under `COc1ccc(CNC(=O)c2cc3c(s2)-c2ccccc2OC3)cc1` stands “inactive”. Consider `CN(C)c1ccc(C(CNS(=O)(=O)c2cc(F)ccc2F)N2CCOCC2)cc1` (stereo unspecified), for which the Potency entry was “inactive”.

On to `COc1ccc(Cl)cc1NC(=O)CSc1nc2ccccc2c2nc(-c3ccccc3)nn12`, for which the Potency entry is “inactive”.

In the case of `O=C(CSc1nc(=O)[nH]c2c1CCCC2)Nc1cc(C(F)(F)F)ccc1Cl`, the Potency entry is “inactive”.

Regarding `COc1ccc(CCNC(=O)c2ccc3c(c2)nc(C)n3-c2ccc(Br)cc2)cc1OC`, the Potency result is “inactive”. `CCOC(=O)c1c(C)oc2nc(C)nc(N(CC(C)C)CC(C)C)c12`: the Potency result was “inactive”. Under `COc1cc2nc(SCC(=O)Nc3ccccc3F)n3nc(-c4ccccc4)nc3c2cc1OC` stands “inactive”. Take `Cc1ccc(C(=O)NCCSc2c(C)[nH]c3ccccc23)cc1C`: the Potency entry is “inactive”.

For the molecule `CCOc1ccc(-c2n[nH]c3c2C(c2ccccc2OC)N(c2ccc(Br)cc2)C3=O)cc1` (stereo unspecified), the Potency entry was “inactive”. Under `COc1ccc(-c2onc(C)c2C)cc1S(=O)(=O)NCC1CCN(Cc2cccc(F)c2)CC1` stands “inactive”; under `O=C(CCn1c(=O)c2sccc2n(Cc2ccc(F)cc2)c1=O)NCc1ccc2c(c1)OCO2`, “inactive”. Under `Cc1ccc(-c2nn(CCC(=O)Nc3ccc(OC(F)(F)F)cc3)c(=O)c3ccccc23)cc1` stands “inactive”; under `Cc1ccc(NC(=O)CSc2nnc3[nH]c(=O)cc(C)n23)cc1Cl`, “inactive”. Under `O=C(c1ccccc1F)N1CCC(c2nc3c(nnn3Cc3cccc(F)c3)c(=O)[nH]2)CC1` stands “inactive”; under `COc1ccc(/C=C/c2nc(C#N)c(NCc3ccc(F)cc3)o2)cc1OC`, “inactive”; under `Cc1ccc2c(c1)N(C(=O)Nc1ccc(Br)cc1F)CCO2`, “inactive”. Regarding `O=C(Nc1ccccc1Br)c1cc(CN2CCCC2)on1`, the Potency entry was “inactive”. With `COc1ccc(Cn2ccn(Cc3cccc(OC)c3)c(=O)c2=O)cc1`, the Potency result was “inactive”. As for `COc1ccc(Cl)cc1N(C)C(=O)c1cc2c(=O)oc3ccc(C)cc3c2s1`, the Potency result was “inactive”. The value for `CCCCOc1ccc(Cn2c(=O)oc3ccc(C)cc32)cc1OC` was “inactive”; that for `Cc1ccc(-c2nnc(Nc3cccc(Br)c3)c3ccccc23)cc1S(=O)(=O)NCC1CCCO1` (stereo unspecified) was “inactive”; that for `COc1cc(C(=O)NCCc2csc3nc(-c4ccccc4C)nn23)cc(OC)c1OC` was “inactive”. Consider `O=c1c(=O)n(Cc2c(F)cccc2Cl)ccn1Cc1ccccc1`, for which the Potency result is “inactive”. The value for `COc1ccc(C(CCN(Cc2ccc(OC)c(OC)c2)C(=O)CCl)c2ccccc2)cc1` (stereo unspecified) was 36.9 µM (active); that for `COc1cccc(-n2ccn(CC(=O)NCc3ccc(C)cc3)c(=O)c2=O)c1` was “inactive”; that for `COc1cccc(NC(=O)C(=O)NCC(c2ccc3c(c2)OCO3)N2CCN(C)CC2)c1` (stereo unspecified) was “inactive”. The value for `O=C1N(Cc2ccccc2)c2ccc(Cl)cc2C1(O)c1c[nH]c2ccccc12` (stereo unspecified) was “inactive”. As for `Cc1ccc(C)c(Cn2c(C)c(CNCc3ccc(F)cc3)c(C(=O)O)c2C)c1`, the Potency entry is “inactive”. Under `COc1ccc2c(C)c(CCC(=O)NCc3ccc(OC)c(OC)c3)c(=O)oc2c1` stands “inactive”; under `COc1ccc(C(=O)Nc2ccc(-n3nncc3-c3ccccc3)cc2)cc1OC`, “inactive”; under `CCOC(=O)C1CCN(c2ncnc3c2c(-c2ccccc2)cn3-c2ccc(C)cc2)CC1`, “inactive”. The value for `CCCn1c2ccccc2c2cnn(CC(=O)N(CC)c3cc(C)ccc3C)c(=O)c21` was “inactive”.
